# Values joined by “and” are separate entries in the source; they are usually repeats but may differ in a detail not shown here. Equal entries are not always repeated. Results filed as inconclusive are left out. Some structures have more than one record in an assay (separate samples or runs), and their calls can disagree. Active and inactive are the calls of the source. Unless noted, the call rests on the fitted dose curve; in most records, active means well fitted curve in either direction with a large enough effect (not every such curve was filed as active); inconclusive means small, poorly fitted or top-dose-only effect, or another doubt; inactive means flat fitted curve, though single readings scatter. Residues, ends and D or L forms follow the SMILES beside them. *: point of attachment. Cbz = O=C(OCc1ccccc1)*
# How the values were obtained:
# [1] = AP1 Signaling Pathway (AID 357); details: ME-180 (cervical carcinoma) AP-1-bla reporter, EGF-induced, beta-lactamase ratio, 5 h; further: on the % scale 0 is the no-effect control and ±100 the full control effect
# How it was run: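 In this screen, ME-180 cells in Opti-MEM with 0.5% dialyzed FBS received EC50 EGF and compound titrations for 5 h. AP-1 reporter beta-lactamase was detected via CCF4 ratio, giving AC50 for positive and negative modulators.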
# [2] = NFAT Signaling Pathway (AID 444); details: Jurkat NFAT-bla M1, carbachol, beta-lactamase ratio, 5 h;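 further: carbachol stimulus at about its EC50 of 1 µM final; on the % scale 0 is the no-effect control and ±100 the full control effect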
# How it was run: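 Read-out: CCF4 FRET ratio (460 nm/530 nm) after 1 h RT dye loading, used for %activity and AC50 from titration series. Cells: Jurkat NFAT-β-lactamase/M1 line, treated with compound plus 1 uM carbachol for 5 h, 37 °C.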
# [3] = target: Cytochrome P450 1A2 (Homo sapiens) (UniProt P05177); assay: p450-cyp1a2 (AID 410; calls by dose curve; further: potency means the concentration at half of the fitted maximal effect;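 on activity change, negative = inhibition: -100% = full effect of reference inhibitor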); details: recombinant CYP1A2, luciferin-ME demethylation, luminescence; series mostly up to 57 µM
# Cytochrome P450 1A2 (Homo sapiens), sequence (P05177 whole entry, looked up): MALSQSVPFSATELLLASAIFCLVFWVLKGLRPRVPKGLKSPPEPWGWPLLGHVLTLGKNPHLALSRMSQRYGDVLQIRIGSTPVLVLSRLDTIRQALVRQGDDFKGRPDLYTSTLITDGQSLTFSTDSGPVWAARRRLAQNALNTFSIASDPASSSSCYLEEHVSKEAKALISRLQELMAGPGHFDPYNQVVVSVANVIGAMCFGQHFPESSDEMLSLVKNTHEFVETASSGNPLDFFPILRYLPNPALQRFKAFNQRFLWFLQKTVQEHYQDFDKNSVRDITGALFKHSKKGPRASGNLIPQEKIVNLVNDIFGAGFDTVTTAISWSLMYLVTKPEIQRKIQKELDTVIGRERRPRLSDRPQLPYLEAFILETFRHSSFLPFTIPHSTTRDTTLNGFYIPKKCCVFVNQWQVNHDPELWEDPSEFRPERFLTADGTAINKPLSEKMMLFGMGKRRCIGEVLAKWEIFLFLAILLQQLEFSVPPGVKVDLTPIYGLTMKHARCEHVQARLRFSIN
# How it was run: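 20nM CYP1A2 with 100uM Luciferin-ME (at Km) in 100mM KPO4; compound preincubated 10 min, NADPH regeneration added, 60 min at room temperature. Luciferin quantified by luminescence after detection reagent; normalized to 57 uM furafylline.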
# [4] = Cell Viability - BJ (AID 421; calls by dose curve;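 further: potency means the concentration at half of the fitted maximal effect; cells exposed to compound for 40 hours at 37 °C before readout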); details: BJ fibroblast viability, qHTS
# How it was run: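 Cytotoxicity as drop in intracellular ATP (CellTiter-Glo, 20 min RT) after 40 hr compound exposure of BJ fibroblasts at 37 °C. Titrations scaled between DMSO and 100 uM tamoxifen, Hill-fitted for AC50.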
# [5] = Cell Viability - Jurkat (AID 426;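 active means dose-dependent loss of cell ATP signal giving a full or clear fitted curve, ranked by lower potency value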;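 further: potency means the concentration at half of the fitted maximal effect; cells exposed to compound for 40 hours at 37 °C before ATP read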); details: qHTS
# How it was run: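 Jurkat (Clone E6-1) cells, 5000/well in complete medium, exposed to compounds for 40 hr at 37C; intracellular ATP measured by CellTiter-Glo luminescence after 20 min at room temperature. AC50 from Hill fits.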
# [6] = Cell Viability - Hek293 (AID 427;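 active means compounds whose dose-response curve shows a full or clear partial loss of cell viability, called from curve shape rather than a numeric limit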;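 further: potency means the concentration at half of the fitted maximal effect; cells exposed to compound for 40 hours at 37 °C before reading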); details: qHTS
# How it was run: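 Luminescent ATP content (CellTiter-Glo, 20 min at room temperature) was measured after a 40 hr, 37 °C compound exposure of HEK293 cells. AC50 values came from Hill-equation fits of qHTS concentration-response data normalized to DMSO and 100 uM tamoxifen.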
# [7] = Cell Viability - HepG2 (AID 433; calls by dose curve;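 further: potency means the concentration at half of the fitted maximal effect; potency for ATP loss meaning cytotoxicity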); details: qHTS
# How it was run: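 Cytotoxicity is scored as loss of intracellular ATP in HepG2 cells exposed to compounds for 40 h. Concentration-response curves, normalized to DMSO and 100 uM tamoxifen, give AC50 values.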
# [8] = Cell Viability - MRC5 (AID 434; calls by dose curve;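 further: potency means the concentration at half of the fitted maximal effect; potency reflects cytotoxicity seen as loss of intracellular ATP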); details: MRC5 lung fibroblast viability, qHTS
# How it was run: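 qHTS cytotoxicity in human lung fibroblast MRC5 cells; 40 hr treatment, 37 °C; cellular ATP by luciferase luminescence; DMSO = 0%, 100 uM tamoxifen = 100% inhibition; Hill-fit AC50.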
# [9] = Cell Viability - SK-N-SH (AID 435; calls by dose curve;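 further: potency means the concentration at half of the fitted maximal effect; compound exposure lasted 40 h at 37 °C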); details: SK-N-SH neuroblastoma cell viability qHTS
# Description: NIH Chemical Genomics Center [NCGC]
# NIH Molecular Libraries Screening Centers Network [MLSCN]
# National Institutes of Environmental Health Sciences [NIEHS]
# National Toxicology Program [NTP]
# We have developed a 1536-well cell-based assay for quantitative high throughput screening (qHTS) against a number of cell lines to determine in vitro cytotoxicity of small molecules. This particular assay uses the SK-N-SH cell line which is derived from human neuroblastoma.
# NCGC Assay Protocol Summary:
# The CellTiter-Glo luminescent cell viability assay (Promega) is a homogeneous method to measure the number of viable cells in culture. The end point readout of this assay is based on quantitation of intracellular ATP, an indicator of metabolic activity, using the luciferase reaction. Luciferase catalyzes the oxidation of beetle Luciferin to oxyluciferin and light in the presence of ATP. […]
# Using the CellTiter-Glo luminescent cell viability assay, the amount of cellular ATP was measured in the SK-N-SH cell line with complete culture medium following compound treatment for 40 hours. […] Library compounds were measured for their ability to cause acute toxicity in the cell line, as reflected by a decrease in intracellular ATP levels, in a concentration-dependent manner. […] AC50 values were determined from concentration-response data modeled with the standard Hill equation. […]
# 8. Detection; Luminescence; Viewlux plate reader […]
# [10] = at 38 µM (top of the series) unless noted
smiles,measurement,setting,value
O=[N+]([O-])c1cccc2cn[nH]c12,"activity change, negative = inhibition",[1]; at 17.2 µM (top of the series),-15.6% (inactive)
same,"activity change, negative = inhibition",[1]; at 38 µM (top of the series),0.682% (inactive)
same,"activity change, negative = inhibition",[2]; at 17.2 µM (top of the series),-4.2% (inactive)
same,"activity change, negative = inhibition",[2]; at 38 µM (top of the series),-7.34% (inactive)
O=C(O)c1cccnc1C(=O)O,"activity change, negative = inhibition",[1]; [10],-4.89% (inactive)
same,Potency,[3],inactive
same,"activity change, negative = inhibition",[2]; [10],-4.14% (inactive)
O=C(O)Cc1ccc(O)c(O)c1,"activity change, negative = inhibition",[1]; [10],-7.22% (inactive)
same,Potency,[3],inactive
same,"activity change, negative = inhibition",[2]; [10],12.7% (inactive)
Cn1c(=O)c2[nH]c(C3CCCC3)nc2n(C)c1=O,"activity change, negative = inhibition",[1]; [10],0.66% (inactive)
same,Potency,[3],12.6 µM (active)
same,"activity change, negative = inhibition",[2]; [10],3.19% (inactive)
N=C(N)c1ccccc1,"activity change, negative = inhibition",[1]; [10],10.4% (inactive)
same,Potency,[3],inactive
same,"activity change, negative = inhibition",[2]; [10],-2.62% (inactive)
Nc1ncnc2c1c(-c1ccc(Oc3ccccc3)cc1)cn2C1CCCC1,"activity change, negative = inhibition",[1]; [10],-103% (active)
Cc1ccc2c(c1)C(N1CCN(C)CC1)=Nc1cccnc1N2,"activity change, negative = inhibition",[1]; [10],22.6% (inactive)
O=C(OCCN1CCOCC1)C1(c2ccccc2)CCCCC1,"activity change, negative = inhibition",[1]; [10],-11.4% (inactive)
same,Potency,[3],31.6 µM (active)
O=C(O)C1=CCNCC1,"activity change, negative = inhibition",[1]; [10],-4.73% (inactive)
same,Potency,[3],inactive
same,"activity change, negative = inhibition",[2]; [10],-0.658% (inactive)
COc1ccc(-c2ccc(N)[n+](CCCC(=O)O)n2)cc1,"activity change, negative = inhibition",[1]; at 17.2 µM (top of the series),-6.26% (inactive)
same,"activity change, negative = inhibition",[1]; at 38 µM (top of the series),-9.04% (inactive)
same,"activity change, negative = inhibition",[2]; at 17.2 µM (top of the series),1.69% (inactive)
same,"activity change, negative = inhibition",[2]; at 38 µM (top of the series),4.41% (inactive)
N=C(N)c1ccc(N)cc1,"activity change, negative = inhibition",[1]; [10],6.35% (inactive)
same,Potency,[3],inactive
same,"activity change, negative = inhibition",[2]; [10],5.12% (inactive)
CC(C)NCC(O)COc1ccc(CC(N)=O)cc1 (centres undefined),"activity change, negative = inhibition",[1]; [10],5.57% [at 17.2 µM] (inactive)
CSC(=N)N,"activity change, negative = inhibition",[1]; [10],-0.186% (inactive)
same,Potency,[3],inactive
same,"activity change, negative = inhibition",[2]; [10],4.79% (inactive)
COc1ccc(C(=O)NCc2cccnc2)cc1C(=O)NCc1cccnc1,"activity change, negative = inhibition",[1]; at 17.2 µM (top of the series),9.58% (inactive)
same,"activity change, negative = inhibition",[1]; at 38 µM (top of the series),4.86% (inactive)
same,"activity change, negative = inhibition",[2]; at 17.2 µM (top of the series),-4.93% (inactive)
same,"activity change, negative = inhibition",[2]; at 38 µM (top of the series),-7.04% (inactive)
CC(C)NC[C@H](O)COc1ccc(CC(N)=O)cc1,"activity change, negative = inhibition",[1]; at 17.2 µM (top of the series),-3.59% (inactive) and 11.3% (inactive)
same,"activity change, negative = inhibition",[1]; at 38 µM (top of the series),0.299% (inactive) and 0.963% (inactive) and -3.89% (inactive)
same,"activity change, negative = inhibition",[2]; at 17.2 µM (top of the series),-9.34% (inactive) and -0.713% (inactive)
same,"activity change, negative = inhibition",[2]; at 38 µM (top of the series),-2.26% (inactive) and 6.34% (inactive) and 5.93% (inactive)
CC(=O)C(C)=O,"activity change, negative = inhibition",[1]; [10],-3.27% (inactive)
same,Potency,[3],inactive
same,Potency,[4],> 92 µM (inactive)
same,Potency,[5],> 92 µM (inactive)
same,Potency,[6],> 92 µM (inactive)
same,Potency,[7],> 92 µM (inactive)
same,Potency,[8],> 92 µM (inactive)
same,Potency,[9],> 92 µM (inactive)
same,"activity change, negative = inhibition",[2]; [10],3.23% (inactive)
N=C(N)c1ccc(OCCCCCOc2ccc(C(=N)N)cc2)cc1 (tested in a mixture with another compound),"activity change, negative = inhibition",[1]; [10],5.08% (inactive)
OC1(c2ccc(Cl)cc2)CCN(Cc2c[nH]c3ccccc23)CC1,"activity change, negative = inhibition",[1]; [10],6.53% (inactive)
same,Potency,[3],15.8 µM (active) and 31.6 µM (active)
same,"activity change, negative = inhibition",[2]; [10],8.51% (inactive)
CC(C)[C@H](NC(=O)OCc1ccccc1)C(=O)N[C@H](C=O)Cc1ccccc1 (Cbz-Val-Phe-aldehyde),"activity change, negative = inhibition",[1]; [10],-8.71% (inactive)
same,Potency,[3],inactive
same,"activity change, negative = inhibition",[2]; [10],-9.23% (inactive)
O=c1onc2cnc3ccccc3n12,"activity change, negative = inhibition",[1]; [10],-2.81% (inactive)
same,Potency,[3],12.6 µM (active) and 2.51 µM (active)
same,"activity change, negative = inhibition",[2]; [10],1.27% (inactive)
O=C(O)c1cc2cc(F)ccc2[nH]1,"activity change, negative = inhibition",[1]; at 17.2 µM (top of the series),14.4% (inactive)
same,"activity change, negative = inhibition",[1]; at 38 µM (top of the series),0.264% (inactive)
same,Potency,[3],inactive
same,"activity change, negative = inhibition",[2]; at 17.2 µM (top of the series),-6.32% (inactive)
same,"activity change, negative = inhibition",[2]; at 38 µM (top of the series),-3.11% (inactive)
NC(=O)c1ccccc1,"activity change, negative = inhibition",[1]; [10],-2.04% (inactive)
same,Potency,[3],inactive
same,Potency,[4],> 92 µM (inactive)
same,Potency,[5],> 92 µM (inactive)
same,Potency,[6],> 92 µM (inactive)
same,Potency,[7],> 92 µM (inactive)
same,Potency,[8],> 92 µM (inactive)
same,Potency,[9],> 92 µM (inactive)
same,"activity change, negative = inhibition",[2]; [10],20.6% (inactive)
CCCn1c(=O)c2[nH]c(C3CCCC3)nc2n(CCC)c1=O,"activity change, negative = inhibition",[1]; at 17.2 µM (top of the series),-7.55% (inactive)
same,"activity change, negative = inhibition",[1]; at 38 µM (top of the series),-12.1% (inactive)
same,Potency,[3],1.26 µM (active) and 251 nM (active)
same,"activity change, negative = inhibition",[2]; at 17.2 µM (top of the series),11.5% (inactive)
same,"activity change, negative = inhibition",[2]; at 38 µM (top of the series),-0.836% (inactive)
Cc1nc(N=Nc2cc(S(=O)(=O)O)c3cc([N+](=O)[O-])cc(S(=O)(=O)O)c3c2)c(COP(=O)(O)O)c(C=O)c1O,"activity change, negative = inhibition",[1]; [10],-0.539% (inactive)
same,Potency,[3],39.8 µM (active)
same,"activity change, negative = inhibition",[2]; [10],2.42% (inactive)
COc1ccccc1N1CCN(CCCCN2C(=O)c3ccccc3C2=O)CC1,"activity change, negative = inhibition",[1]; [10],-12.6% (inactive)
same,Potency,[3],inactive
same,"activity change, negative = inhibition",[2]; [10],-20.4% (inactive)
NCCCNCCCCNCCCN,"activity change, negative = inhibition",[1]; [10],11.4% (inactive)
same,Potency,[3],inactive and 15.8 µM (active)
COc1ccc(NC(=O)c2ccc(-c3ccc(-c4noc(C)n4)cc3C)cc2)cc1N1CCN(C)CC1,"activity change, negative = inhibition",[1]; [10],-2.61% (inactive)

# — PubChem BioAssay (NCATS)
